Values joined by “and” are separate entries in the source; they are usually repeats but may differ in a detail not shown here. Identical values can stand only once. Records with an inconclusive call do not appear. Active and inactive are the calls of the source. Unless noted, the call rests on the fitted dose curve; in most records, active means well fitted curve in the direction sought with a large enough effect in the repeat runs; inconclusive means weak or mixed curves; inactive means no such curve, though single readings can be large; an effect the other way counts as inactive or inconclusive.
How the values were obtained:
[1] = qHTS assay to identify small molecule antagonists of the retinoid-related orphan receptor gamma (ROR-gamma) signaling pathway - cell viability counter screen (AID 1159520); further: nearly all actives have a fitted effect of over 50% in size; further: potency means the concentration at half of the fitted maximal effect; on activity, negative = cytotoxicity: on the % scale 0 is the no-effect control and ±100 the full control effect
Outline: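 Tet-on ROR gamma CHO cells were given compounds for 2 hr, then doxycycline hyclate at 1 uM final, and incubated 16 hr at 37 C. Viability was measured as ATP content by CellTiter-Glo luminescence.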

[2] = target: Nuclear receptor ROR-gamma (Homo sapiens) (UniProt P51449); test: qHTS assay to identify small molecule antagonists of the retinoid-related orphan receptor gamma (ROR-gamma) signaling pathway (AID 1159521; further: nearly all actives have a fitted effect of over 50% in size; further: potency means the concentration at half of the fitted maximal effect;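 on activity change, negative = inhibition: CHO cells with doxycycline inducible ROR-gamma driving an RORE luciferase reporter; top concentration of the series differs between compounds; on the % scale 0 is the no-effect control and ±100 the full control effect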)
Outline: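 Tet-on RORγ CHO cells carrying a ROR response element–luciferase reporter were pretreated with compounds for 2 h, then induced with 1 uM (final) doxycycline hyclate for 16 h at 37 C. Antagonism was read as decreased ONE-Glo luminescence.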

[3] = qHTS assay to identify small molecule agonists of the AP-1 signaling pathway - cell viability counter screen (AID 1159525; calls by dose curve; further: nearly all actives have a fitted effect of over 55% in size; further: potency means the concentration at half of the fitted maximal effect)
Outline: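 AP-1-bla ME-180 cells in Opti-MEM with 0.5% dialyzed FBS, compound exposure 5 h at 37 C in 15-point titration. Viability read in the same wells as ATP content by CellTiter-Glo luminescence, normalised to tetra-n-octylammonium bromide and DMSO controls.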

[4] = qHTS assay to identify small molecule agonists of the AP-1 signaling pathway (AID 1159526; calls by dose curve; further: on the % scale 0 is the no-effect control and ±100 the full control effect)
[5] = target: Retinoic acid receptor RXR-alpha (Homo sapiens) (UniProt P19793); test: qHTS assay to identify small molecule agonists of the RXR signaling pathway (AID 1159527; calls by dose curve; further: on the % scale 0 is the no-effect control and ±100 the full control effect; nearly all actives have a fitted effect of over 35% in size)
Outline: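 GeneBLAzer RXR-alpha-UAS-bla HEK 293T cells in medium with 2% charcoal-stripped FBS, pre-incubated 5 hr at 37 C, then exposed to compounds 16 hr. Beta-lactamase reporter read by FRET substrate, 2 hr room temperature, 460/530 nm emission.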

[6] = qHTS assay to identify small molecule agonists of the RXR signaling pathway - cell viability counter screen (AID 1159529); further: nearly all actives have a fitted effect of over 50% in size; further: potency means the concentration at half of the fitted maximal effect; on activity change, negative = cytotoxicity: series mostly up to about 77 µM; on the % scale 0 is the no-effect control and ±100 the full control effect
Outline: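 RXR-alpha-UAS-bla HEK 293T cells in medium with 2% charcoal-stripped FBS were preincubated 5 hr, then exposed to compounds for 16 hr at 37 C. Viability was read as CellTiter-Glo luminescence after 30 min at room temperature.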

[7] = qHTS assay to identify small molecule agonists of the vitamin D receptor (VDR) signaling pathway - cell viability counter screen (AID 743224); further: potency means the concentration at half of the fitted maximal effect; nearly all actives have a fitted effect of over 50% in size
Outline: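 Plated VDR-bla cells (4 h, 37C) received compound, incubated 16 h, then LiveBLAzer substrate 2 h RT; CellTiter-Glo added afterwards, luminescence read at 30 min.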

[8] = qHTS assay to identify small molecule antagonists of the vitamin D receptor (VDR) signaling pathway - cell viability counter screen (AID 743225); further: nearly all actives have a fitted effect of over 50% in size; further: potency means the concentration at half of the fitted maximal effect
Outline: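 VDR-bla HEK 293T cells, 4 h pre-incubation at 37C, then compound plus 1-alpha,25-dihydroxyvitamin D3 (3 nM final) for 16 h. After the beta-lactamase FRET read, CellTiter-Glo was added to the same wells; luminescence after 30 min at room temperature.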

Chain of Retinoic acid receptor RXR-alpha (Homo sapiens) (P19793 whole entry, looked up): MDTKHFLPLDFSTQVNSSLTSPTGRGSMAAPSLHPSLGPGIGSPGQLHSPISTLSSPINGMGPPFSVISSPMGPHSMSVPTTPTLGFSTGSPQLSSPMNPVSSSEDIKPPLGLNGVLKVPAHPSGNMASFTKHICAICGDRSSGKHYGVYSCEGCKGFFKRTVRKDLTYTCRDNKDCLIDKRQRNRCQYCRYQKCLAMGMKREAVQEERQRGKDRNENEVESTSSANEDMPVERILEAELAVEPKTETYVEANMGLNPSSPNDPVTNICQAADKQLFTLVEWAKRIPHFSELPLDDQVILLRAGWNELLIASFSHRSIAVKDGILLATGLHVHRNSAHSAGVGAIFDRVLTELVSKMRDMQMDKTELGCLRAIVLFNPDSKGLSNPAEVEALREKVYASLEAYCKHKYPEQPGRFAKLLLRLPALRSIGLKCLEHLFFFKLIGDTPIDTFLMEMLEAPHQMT

COc1nccnc1CC(C)C
inactive: Potency [1] | Potency [2] | Potency [3] | Potency [4] | Potency [5] | Potency [6]

CC1CNCC(C)O1 (centres undefined)
inactive: Potency [1] | Potency [2] | Potency [3] | Potency [4] | Potency [5] | Potency [6]

Cc1cc(C)c(C=O)c(C)c1
inactive: Potency [1] | Potency [2] | Potency [3] | Potency [4] | Potency [5] | Potency [6]

c1ccc2c(c1)CCC2
inactive: Potency [1] | Potency [2] | Potency [3] | Potency [4] | Potency [5] | Potency [6]

COc1ccc(C#N)cc1
inactive: Potency [1] | Potency [2] | Potency [3] | Potency [4] | Potency [5] | Potency [6]

C/C=C/C(=O)C1=C(C)CCCC1(C)C
inactive: Potency [1] | Potency [2] | Potency [3] | Potency [4] | Potency [5] | Potency [6]

C=CC/C=C/C/C=C/C/C=C/C
inactive: Potency [1] | Potency [2] | Potency [3] | Potency [4] | Potency [5] | Potency [6]

CO[Si](CCCNCCNCCN)(OC)OC
inactive: Potency [1] | Potency [2] | Potency [3] | Potency [4] | Potency [5] | Potency [6]

C=CC(=O)OCCN(CC)CC
inactive: Potency [1] | Potency [2] | Potency [3] | Potency [4] | Potency [5] | Potency [6]

Cc1cc(=O)[nH]c(=O)[nH]1
inactive: Potency [1] | Potency [2] | Potency [3] | Potency [4] | Potency [5] | Potency [6]

CCc1cccc(CC)c1N(COC)C(=O)CS(=O)(=O)O
inactive: Potency [1] | Potency [2] | Potency [3] | Potency [4] | Potency [5] | Potency [6]

CCCCCCCC(C)=O
inactive: Potency [1] | Potency [2] | Potency [3] | Potency [4] | Potency [5] | Potency [6]

OCCC(O)CO (centres undefined)
inactive: Potency [1] | Potency [2] | Potency [3] | Potency [4] | Potency [6]

CCC(=O)CC(C)CC (centres undefined)
inactive: activity, negative = cytotoxicity [1] 6.35% [at 0.349 µM] | activity change, negative = inhibition [2] 0.102% [at 0.35 µM] | viability change, negative = cytotoxic [3] 5.42% [at 0.29 µM] | activation [4] -5.51% [at 0.29 µM] | activity change, negative = cytotoxicity [6] -1.51% [at 0.29 µM]

CCCCCCCCCCc1ccccc1
inactive: Potency [1] | Potency [2] | Potency [3] | Potency [4] | Potency [6]

CC(C)C(=O)OCc1ccccc1
inactive: Potency [1] | Potency [2] | Potency [3] | Potency [4] | Potency [6]

CC(C)(C)c1cc(CCC(=O)NCCCCCCNC(=O)CCc2cc(C(C)(C)C)c(O)c(C(C)(C)C)c2)cc(C(C)(C)C)c1O
inactive: Potency [1] | Potency [2] | Potency [3] | Potency [4] | Potency [6]

O=CC1CC1
inactive: Potency [1] | Potency [2] | Potency [3] | Potency [4] | Potency [6]

CCc1c(Br)c(Br)c(Br)c(Br)c1Br
inactive: Potency [1] | Potency [2] | Potency [3] | Potency [4] | Potency [6]

CCCCOC(=O)C(C)CC (centres undefined)
active: Potency [7] 24.5 µM
inactive: Potency [8] | Potency [1] | Potency [2] | Potency [3] | Potency [4] | Potency [6]

Cc1ccc(O)cn1
inactive: Potency [1] | Potency [2] | Potency [3] | Potency [4] | Potency [6]

CCCCCCCC(OC)OC
inactive: Potency [1] | Potency [2] | Potency [3] | Potency [4] | Potency [6]

COc1ccccc1C=O
inactive: Potency [1] | Potency [2] | Potency [3] | Potency [4] | Potency [5] | Potency [6]

C[Si](C)O[Si](C)C
inactive: Potency [1] | Potency [2] | Potency [3] | Potency [4] | Potency [6]

CC(C)c1ccccc1N
inactive: Potency [1] | Potency [2] | Potency [3] | Potency [4] | Potency [5] | Potency [6]

CCCCCCCCCCCCOC(=O)c1cc(O)c(O)c(O)c1
active: Potency [8] 43.5 µM and 24.5 µM | Potency [1] 2.42 µM and 4.86 µM | Potency [2] 2.16 µM and 2.17 µM | Potency [3] 43.5 µM and 38.9 µM | Potency [6] 27.4 µM and 34.7 µM

CC(=O)c1ccccc1N
inactive: Potency [1] | Potency [2] | Potency [3] | Potency [4] | Potency [6]

CCCCCCS
inactive: Potency [1] | Potency [2] | Potency [3] | Potency [4] | Potency [6]

OCCCc1cccnc1
inactive: Potency [1] | Potency [2] | Potency [3] | Potency [4] | Potency [5] | Potency [6]

O=C[C@H](O)[C@H](O)[C@H](O)CO
inactive: Potency [1] | Potency [2] | Potency [3] | Potency [4] | Potency [6]

O=C=NCc1cccc(CN=C=O)c1
inactive: activity, negative = cytotoxicity [1] 5.39% [at 19 µM] | activity change, negative = inhibition [2] -2.4% [at 19 µM] | viability change, negative = cytotoxic [3] -10.1% [at 15.8 µM] | activation [4] -14% [at 15.8 µM] | activity change, negative = cytotoxicity [6] -2.82% [at 15.8 µM]

CCCCCCCCCCCCCc1ccccc1
inactive: Potency [1] | Potency [2] | Potency [3] | Potency [4] | Potency [6]

CCOC(OCC)C(=O)c1ccccc1
inactive: Potency [1] | Potency [2] | Potency [3] | Potency [4] | Potency [5] | Potency [6]

Brc1ccccn1
inactive: Potency [1] | Potency [2] | Potency [3] | Potency [4] | Potency [5] | Potency [6]

CCC1CCCCC1
inactive: Potency [1] | Potency [2] | Potency [3] | Potency [4] | Potency [6]
